Several values for one entry are separate records, joined by “and”; a condition that tells them apart may be missing. Equal values may be shown once. Records with an inconclusive call do not appear. Activity calls are given as the source filed them. Unless noted, calls follow the shape of the dose curve; as a rule, active = well fitted curve in the direction sought with a large enough effect; inconclusive = small, poorly fitted or top-dose-only effect, or another doubt; inactive = no such curve, though single readings can be large; an effect the other way counts as inactive or inconclusive.
Columns and labels:
[1] = Cell Viability - BJ (AID 421; calls by dose curve;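 also: potency is read from the fitted curve at half-maximal effect; cells exposed to compound for 40 hours at 37 °C before readout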); conditions: BJ fibroblast viability, qHTS
Method in brief: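 Cytotoxicity as drop in intracellular ATP (CellTiter-Glo, 20 min RT) after 40 hr compound exposure of BJ fibroblasts at 37 °C. Titrations scaled between DMSO and 100 uM tamoxifen, Hill-fitted for AC50.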

[2] = Cell Viability - SK-N-SH (AID 435; calls by dose curve;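 also: potency is read from the fitted curve at half-maximal effect; compound exposure lasted 40 h at 37 °C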); conditions: SK-N-SH neuroblastoma cell viability qHTS
Method in brief: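 Luminescent ATP signal served as the viability read-out after 40 hours of compound treatment of human neuroblastoma SK-N-SH cells. Concentration-response data, scaled between DMSO and 100 uM tamoxifen, gave AC50 values by standard Hill modeling.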

[3] = Cellular Toxicity (caspase-3) Mesangial (AID 660);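 also: combined caspase 3 and 7 activity read by Caspase-Glo luminescence; cells exposed to compound for 16 h before the caspase read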
Method in brief: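 Caspase 3/7 activation measured by Caspase-Glo 3/7 luminescence (20 min, room temperature) following 16 h exposure of mesangial cells (1000/well); AC50 from Hill-equation fit, normalized to DMSO and 100 uM tamoxifen.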

[4] = Cellular Toxicity (caspase-3) Renal Proximal Tubule (AID 667); conditions: renal proximal tubule cells; at 91.7 µM (top of the series), primary cells freshly taken from rat, solvent-only wells 0%, staurosporine 100% unless noted;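 also: cells exposed to compound for 16 hours at 37 °C before detection; 0% = DMSO basal and 100% = 10 µM staurosporine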
Method in brief: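 AC50 derived by standard Hill fit of concentration-response data, normalized between DMSO basal and 10 uM staurosporine as 100% stimulation. Cells: primary rat kidney proximal tubule, 16 h treatment at 37 °C.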

[5] = Cell Viability - LYMP1-003 - Assay at 24 hr (AID 963);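 also: plate controls were DMSO only for no effect and tetraoctylammonium bromide positive control for full effect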
Method in brief: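 Concentration-response qHTS: ATP loss measured by CellTiter-Glo luminescence after 24 h compound exposure at 37 C. Cells were LYMP1-003 human lymphoblastoid, 2500 per well. AC50 derived via standard Hill equation modeling.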

[6] = Cell Viability - LYMP2-015 (AID 971); also: nearly all actives have a fitted effect of over 55% in size; also: potency is read from the fitted curve at half-maximal effect
Method in brief: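 Cytotoxicity readout: decrease in intracellular ATP (CellTiter-Glo luminescence) in 2500 LYMP2-015 lymphoblastoid cells/well after 24 h compound exposure at 37 C. Concentration-response data fitted with the standard Hill equation to give AC50.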

[7] = target: Bile acid receptor (Homo sapiens) (UniProt Q96RI1); test: qHTS assay for small molecule antagonists of farnesoid X receptor signaling (AID 588526; calls by dose curve; also: % is scaled to controls: 0 for no effect and ±100 for the full control effect)
Method in brief: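 Antagonist mode: titrated compounds tested against chenodeoxycholic acid stimulation (normalized to 50 uM CDCA and DMSO) in GeneBLAzer HEK293T cells for 16 h. Beta-lactamase read by CCF4 fluorescence; IC50 from Hill fits.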

[8] = target: Glucocorticoid receptor (Homo sapiens) (UniProt P04150); test: qHTS assay for small molecule agonists of glucocorticoid receptor signaling (AID 588532; active = well fitted curve in the direction sought with a large enough effect in the signal ratio, with a control signal flat; the % refers to the signal ratio;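 also: 100% = dexamethasone at 0.1 µM and 0% = DMSO only wells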); conditions: HeLa MMTV-bla, beta-lactamase ratio, agonist, 18 h; stronger effect = higher value; percent of dexamethasone control, DMSO zero
Method in brief: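 HeLa GRE-bla reporter cells; 18 h compound exposure at 37 C; 2 h CCF4 loading at room temperature; fluorescence at 460 and 530 nm; EC50 by Hill equation.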

[9] = qHTS assay for small molecule antagonists of peroxisome proliferator-activated receptor delta signaling (AID 588535); conditions: HEK293T PPARd-UAS-bla, beta-lactamase FRET ratio, 18 h; 460 nm channel;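 also: cells co-treated with a PPAR-delta agonist as stimulator during compound exposure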
Method in brief: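 Fluorescence from CCF4-loaded GeneBLAzer PPAR-delta-UAS-bla HEK293T cells (2 hrs RT loading) quantified reporter inhibition after an 18 hr, 37 C compound exposure across a titration.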

[10] = target: Peroxisome proliferator-activated receptor gamma (Homo sapiens) (UniProt P37231); test: qHTS assay for small molecule antagonists of peroxisome proliferator-activated receptor gamma signaling (AID 588537; active = well fitted inhibition curve with a large enough effect in the signal ratio, with a control signal flat, not every such curve was filed as active; the % refers to the signal ratio;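 also: reporter cells co-stimulated with 50 nM rosiglitazone agonist during compound treatment; % of control where 0% means no effect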)
Method in brief: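 Fluorescence at 460 and 530 nm (405 nm excitation) reported beta-lactamase cleavage of CCF4 after 2 h room-temperature loading. HEK293 reporter cells in 1% charcoal/dextran-treated FBS had received compound and rosiglitazone for 16 h.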

[11] = target: Retinoic acid receptor RXR-alpha (Homo sapiens) (UniProt P19793); test: qHTS assay for small molecule antagonists of retinoid X receptor alpha signaling (AID 588546; active = well fitted inhibition curve with a large enough effect in the signal ratio, with a control signal flat, not every such curve was filed as active; the % refers to the signal ratio;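 also: cells stimulated with 9-cis-retinoic acid as agonist; % is scaled to controls: 0 for no effect and ±100 for the full control effect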); conditions: HEK293T RXRa-UAS-bla, beta-lactamase ratio, antagonist mode
Method in brief: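 Beta-lactamase reporter inhibition, read as CCF4 fluorescence ratio (ex 405, em 460/530 nm) after 2 h at RT. HEK293T UAS-bla cells, 2500/well, were stimulated with 9-cis-RA at 500 or 100 nM final alongside test compound for 18 h at 37 C.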

[12] = qHTS assay for small molecule activators of the nuclear factor-kappa B (NF-kB) signaling pathway (AID 651749; active = well fitted activation curve with a large enough effect in the signal ratio; the % refers to the signal ratio; also: % of control where 0% means no effect); conditions: NF-kB-bla ME-180 cells, beta-lactamase FRET ratio, 16 h; activation: stronger effect = higher value
Method in brief: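 In this qHTS format, compounds acting as activators increase NF-kB-driven beta-lactamase in ME-180 cells, measured as disrupted FRET after 16 hr exposure at 37C and 5% CO2.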

[13] = target: Peroxisome proliferator-activated receptor alpha (Homo sapiens) (UniProt Q07869); test: qHTS assay for small molecule agonists of the peroxisome proliferator-activated receptor alpha (PPARalpha) signaling pathway (AID 651778); conditions: PathHunter PPARalpha complementation, chemiluminescence, 6 h; stronger effect = higher value; also: % of control where 0% means no effect
Method in brief: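 Enzyme-fragment complementation assay in which ligand-bound PPARalpha translocates and forms an active enzyme that generates chemiluminescence. Cells were plated overnight, exposed to compound for 6 hr at 37 C, and then given detection reagent for 60 min at room temperature.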

[14] = Cell Viability - LYMP2-012 (AID 982);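 also: cellular ATP by luciferase luminescence where a drop means cytotoxicity; cells exposed to compound for one day before reading; 0% = DMSO only and full loss = 92 µM tetraoctylammonium bromide; nearly all actives have a fitted effect of over 55% in size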
[15] = Cell Viability - LYMP2-022 (AID 987);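 also: 0% = DMSO alone and full effect = tetraoctylammonium bromide at 92 µM; nearly all actives have a fitted effect of over 55% in size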
Method in brief: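 Cytotoxicity read as decreased cellular ATP (CellTiter-Glo luminescence, 30 min room temperature) after 24 hours compound exposure of 2500 lymphoblastoid LYMP2-022 cells/well at 37 C. Concentration-response data fitted with standard Hill equation for AC50.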

[16] = qHTS assay for cell viability of the p53RE-bla HCT-116 cell line (AID 743292); also: % is scaled to controls: 0 for no effect and ±100 for the full control effect; nearly all actives have a fitted effect of over 55% in size
Method in brief: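 Compound-exposed HCT-116 (p53RE-bla) cells, 4,000 per well, were kept 16 h at 37 C following a 5 h preincubation. Cell number was estimated from total ATP by CellTiter-Glo luminescence read after 30 min at room temperature.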

[17] = MultiTox-Fluor Cytotoxicity Assay - LYMP1-003 - Live Cells (AID 962);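 also: 0% = DMSO only and full loss = 92 µM tetraoctylammonium bromide; cytotoxic hits lower the live-cell protease signal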
Method in brief: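 Live-cell protease activity (GF-AFC substrate, 405/510 nm, 60 min at room temperature) after 16 h, 37 C compound exposure of human lymphoblastoid LYMP1-003 cells; concentration-response fitted to the Hill equation for AC50.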

[18] = Cell Viability - LYMP2-010 (AID 981)
Method in brief: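 CellTiter-Glo ATP luminescence measured cytotoxicity after 24 h compound exposure at 37 C. LYMP2-010 cells were seeded at 2500/well, with tetraoctylammonium bromide as control; concentration-response curves gave AC50 values by the Hill equation.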

[19] = Cell Viability - LYMP2-001 (AID 921);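 also: 0% = DMSO only and full inhibition = tetraoctylammonium bromide control wells; nearly all actives have a fitted effect of over 70% in size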
Method in brief: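 Steps: seed 2500 lymphoblastoid cells/well; 5 hr, 37 C; add compound; 24 hr, 37 C; CellTiter-Glo reagent, 30 min room temperature; read luminescence. Concentration-response modeled by Hill equation for AC50.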

Sequence of Bile acid receptor (Homo sapiens) (Q96RI1 whole entry, looked up): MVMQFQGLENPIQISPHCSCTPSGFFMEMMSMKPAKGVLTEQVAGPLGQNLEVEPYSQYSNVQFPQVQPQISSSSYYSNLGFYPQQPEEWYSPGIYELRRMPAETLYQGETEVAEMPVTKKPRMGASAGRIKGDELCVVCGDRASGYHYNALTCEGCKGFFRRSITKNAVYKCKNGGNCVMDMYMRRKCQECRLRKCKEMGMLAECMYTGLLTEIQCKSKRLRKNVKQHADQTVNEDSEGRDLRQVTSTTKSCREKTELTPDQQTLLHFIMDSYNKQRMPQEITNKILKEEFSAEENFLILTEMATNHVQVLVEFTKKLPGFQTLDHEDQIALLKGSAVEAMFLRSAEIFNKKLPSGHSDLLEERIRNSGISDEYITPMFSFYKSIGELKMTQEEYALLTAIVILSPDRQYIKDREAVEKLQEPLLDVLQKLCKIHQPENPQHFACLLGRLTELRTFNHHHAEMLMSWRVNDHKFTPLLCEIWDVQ
Sequence of Peroxisome proliferator-activated receptor gamma (Homo sapiens) (P37231 whole entry, looked up): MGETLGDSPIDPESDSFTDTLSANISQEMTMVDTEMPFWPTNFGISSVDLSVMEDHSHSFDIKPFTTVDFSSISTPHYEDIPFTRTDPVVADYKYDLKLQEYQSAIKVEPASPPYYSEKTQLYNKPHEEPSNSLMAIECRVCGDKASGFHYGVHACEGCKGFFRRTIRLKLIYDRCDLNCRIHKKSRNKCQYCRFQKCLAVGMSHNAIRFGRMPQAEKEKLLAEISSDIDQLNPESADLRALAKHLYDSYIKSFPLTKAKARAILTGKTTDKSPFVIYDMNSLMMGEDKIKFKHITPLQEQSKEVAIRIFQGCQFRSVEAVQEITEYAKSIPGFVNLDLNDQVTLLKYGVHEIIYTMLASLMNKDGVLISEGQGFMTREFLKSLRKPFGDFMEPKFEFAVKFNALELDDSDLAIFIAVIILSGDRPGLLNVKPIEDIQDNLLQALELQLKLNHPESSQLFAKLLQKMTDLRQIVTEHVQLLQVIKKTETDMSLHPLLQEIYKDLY
Sequence of Peroxisome proliferator-activated receptor alpha (Homo sapiens) (Q07869 whole entry, looked up, the tested form may be a part): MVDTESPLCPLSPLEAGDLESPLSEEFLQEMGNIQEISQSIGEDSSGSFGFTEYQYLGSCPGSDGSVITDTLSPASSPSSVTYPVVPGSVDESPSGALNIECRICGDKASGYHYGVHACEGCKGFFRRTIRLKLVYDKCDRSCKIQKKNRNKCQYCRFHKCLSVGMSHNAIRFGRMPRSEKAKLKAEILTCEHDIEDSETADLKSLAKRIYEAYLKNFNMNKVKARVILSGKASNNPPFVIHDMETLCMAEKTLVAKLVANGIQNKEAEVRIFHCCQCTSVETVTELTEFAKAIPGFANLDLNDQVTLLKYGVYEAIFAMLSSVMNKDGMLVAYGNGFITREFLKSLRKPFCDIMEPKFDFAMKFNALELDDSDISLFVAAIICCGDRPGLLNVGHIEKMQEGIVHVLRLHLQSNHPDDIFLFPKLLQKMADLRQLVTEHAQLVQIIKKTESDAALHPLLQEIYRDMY
Sequence of Glucocorticoid receptor (Homo sapiens) (P04150 whole entry, looked up): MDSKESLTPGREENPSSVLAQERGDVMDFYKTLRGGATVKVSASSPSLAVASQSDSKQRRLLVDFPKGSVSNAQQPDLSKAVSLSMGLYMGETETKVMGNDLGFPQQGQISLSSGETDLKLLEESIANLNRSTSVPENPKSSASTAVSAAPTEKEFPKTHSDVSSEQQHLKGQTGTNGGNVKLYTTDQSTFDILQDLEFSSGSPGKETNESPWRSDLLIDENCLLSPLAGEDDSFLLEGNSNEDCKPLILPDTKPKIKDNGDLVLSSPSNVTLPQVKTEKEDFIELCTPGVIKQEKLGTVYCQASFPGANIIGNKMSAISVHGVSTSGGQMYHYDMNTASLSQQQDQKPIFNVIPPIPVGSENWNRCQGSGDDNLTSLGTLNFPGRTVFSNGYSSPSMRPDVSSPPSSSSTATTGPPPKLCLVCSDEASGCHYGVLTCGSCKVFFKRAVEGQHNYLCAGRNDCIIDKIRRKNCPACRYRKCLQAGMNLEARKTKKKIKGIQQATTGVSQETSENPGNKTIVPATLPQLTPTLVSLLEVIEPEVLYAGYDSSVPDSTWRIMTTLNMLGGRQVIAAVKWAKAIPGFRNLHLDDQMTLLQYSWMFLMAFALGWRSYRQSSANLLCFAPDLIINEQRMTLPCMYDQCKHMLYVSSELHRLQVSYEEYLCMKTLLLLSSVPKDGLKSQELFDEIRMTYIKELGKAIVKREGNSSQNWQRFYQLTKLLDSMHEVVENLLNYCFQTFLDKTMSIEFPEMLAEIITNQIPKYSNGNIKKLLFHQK
Sequence of Retinoic acid receptor RXR-alpha (Homo sapiens) (P19793 whole entry, looked up): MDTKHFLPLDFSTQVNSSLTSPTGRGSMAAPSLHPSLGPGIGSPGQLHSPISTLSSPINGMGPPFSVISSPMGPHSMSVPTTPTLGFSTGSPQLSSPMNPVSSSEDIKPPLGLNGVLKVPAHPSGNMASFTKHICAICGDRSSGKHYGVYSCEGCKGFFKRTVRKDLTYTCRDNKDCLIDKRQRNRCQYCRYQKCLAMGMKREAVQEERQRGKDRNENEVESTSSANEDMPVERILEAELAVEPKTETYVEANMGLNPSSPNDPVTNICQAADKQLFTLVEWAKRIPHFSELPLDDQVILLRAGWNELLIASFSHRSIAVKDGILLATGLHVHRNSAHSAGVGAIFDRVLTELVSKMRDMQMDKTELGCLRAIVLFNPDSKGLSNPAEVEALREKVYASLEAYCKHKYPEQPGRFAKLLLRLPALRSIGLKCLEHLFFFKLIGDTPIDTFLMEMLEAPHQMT

CC(C)(OO)c1ccccc1
inactive: Potency [1] > 92 µM | Potency [2] > 92 µM | outcome [3] | caspase-3 activation [4] -7.39% | Potency [5] | outcome [7] | activation [8] 1.9% and -7.5% | Potency [10] | max response [11] 2.62% and 5.92% | activation [12] -2.1% and -0.395% | max response [13] -1.59% and -0.102%
active: Potency [6] 39.8 µM
-33%: max response [9]

CCOP(=S)(OCC)SCSC(C)(C)C
18.1% and -40.8%: max response [9]
inactive: Potency [1] > 92 µM | Potency [2] > 92 µM | outcome [3] | Potency [5] | Potency [6] | Potency [14] | Potency [15] | Potency [10] | max response [11] -12% and 0.279% | Potency [16]

C=C(Cl)Cl
-8.55%: max response [9]
inactive: Potency [1] > 92 µM | Potency [2] > 92 µM | outcome [3] | caspase-3 activation [4] 1.42% | Potency [17] | Potency [6] | Potency [18] | activation [8] -1.7% | Potency [10] | max response [11] -1.27%

ClC(Cl)=C(Cl)Cl
inactive: Potency [1] > 92 µM | Potency [17] | Potency [5] | Potency [6] | Potency [15] | outcome [7] | Potency [10] | activation [12] 0.509% and -0.543% | max response [13] -0.144% and -2.45%

COc1ccc(N)cc1
inactive: Potency [1] > 92 µM | Potency [2] > 92 µM | caspase-3 activation [4] 4.4% and -11% | Potency [17] | Potency [6] | Potency [18] | activation [8] -7.51% and 3.18% | max response [11] -1.34% and 19.9% | max response [13] -0.77% and -1.08%
35%: max response [9]

[O-][Br+2]([O-])O
inactive: Potency [2] > 92 µM | outcome [3] | Potency [19] | Potency [5] | Potency [18] | Potency [15] | Potency [10] | activation [12] 0.211% and 0.528% | max response [13] 8.01% and -0.25% | Potency [16]

Clc1ccc2ccccc2c1
inactive: Potency [1] > 92 µM | outcome [3] | caspase-3 activation [4] 7.88% | Potency [19] | Potency [5] | Potency [18] | Potency [15] | outcome [7] | Potency [10] | Potency [16]
-27.9%: max response [9]

C[N+](C)(C)Cc1ccccc1
-16.9% and 15.9%: max response [9]
inactive: Potency [2] > 92 µM | outcome [3] | caspase-3 activation [4] 4.55% [at 91.7 µM] | Potency [19] | Potency [5] | Potency [6] | Potency [18] | Potency [14] | outcome [7] | activation [8] -1.14% | Potency [10] | Potency [16]

C=CC(=C)C
inactive: Potency [2] > 92 µM | outcome [3] | Potency [17] | Potency [5] | Potency [18] | outcome [7] | Potency [10] | max response [11] -0.537% | Potency [16]
-16.7%: max response [9]

CCOc1ccc(N)cc1
inactive: Potency [1] > 92 µM | caspase-3 activation [4] -17.4% | Potency [19] | Potency [15] | outcome [7] | max response [11] -3.13% | activation [12] -0.228% | max response [13] 3.04% | Potency [16]

CC(C)(C)OOC(C)(C)C
29.5%: max response [9]
inactive: Potency [1] > 92 µM | Potency [17] | Potency [18] | Potency [14] | Potency [15] | outcome [7] | activation [8] -1.7% | activation [12] 1.21% | Potency [16]

C=CC(C)=O
inactive: Potency [2] > 92 µM | outcome [3] | Potency [5] | Potency [6] | Potency [15] | outcome [7] | activation [8] -1.11% | max response [11] 8.07% | activation [12] 0.254% | max response [13] -1.26%
6.99%: max response [9]

C=CCOC(=O)c1ccccc1N
8.66%: max response [9]
inactive: Potency [2] > 92 µM | outcome [3] | caspase-3 activation [4] 0.151% [at 91.7 µM] | Potency [19] | Potency [5] | Potency [18] | Potency [15] | activation [8] 3.1% | max response [11] 2.96% | Potency [16]

Source: PubChem BioAssay (NCATS)
